Laboratory results as given in PubChem BioAssay AID743148 (Broad Institute, 2013).
Active and inactive are the calls of the source.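 The calls were made as follows: active = fitted half-maximal signal loss reached at or below twice the highest valid dose tested; inconclusive = flat curve with 30 to 70% loss, or a poor fit; inactive = the rest, including signal gain.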

Assay: HepG2 cell cytotoxicity, dose response, cytotoxicity control, CellTiter-Glo luminescence, dry powder, set 4 (AID 743148)
Settings: HepG2 viability, CellTiter-Glo ATP luminescence, 72 h; series mostly up to 26 µM

Row | Compound | outcome
1 | O=C1CN2Cc3c(ccc(Cl)c3Cl)N=C2N1 | inactive
2 | C[C@@H]1CC(=O)NN=C1c1ccc(F)c(F)c1 | inactive
3 | C[C@@H]1CC(=O)NN=C1c1ccc(-c2cncnc2)cc1 | inactive
4 | CCN(CC)c1ccc(C2=NNC(=O)CC2C)cc1[N+](=O)[O-] (stereo not drawn) | inactive
5 | C[C@@H]1CC(=O)NN=C1c1ccc(Cl)cc1 | inactive
6 | CCN1N=C(c2ccc(N(CC)CC)cc2)[C@H](C)CC1=O | inactive
7 | C[C@@H]1CC(=O)NN=C1c1ccc(N2CCOCC2)c(F)c1 | inactive
8 | C[C@@H]1CC(=O)NN=C1c1ccc(C2CCCCC2)cc1 | inactive
9 | C[C@H]1CC(=O)NN=C1c1ccc(N2CCOCC2)c(F)c1 | inactive
10 | COc1cc2c(cc1OC)-c1cc(=Nc3c(C)cc(C)cc3C)n(C)c(=O)n1CC2 | inactive
11 | Cn1c(NC(=O)c2ccccc2)nc2ccccc21 | inactive
12 | C[C@@H]1CC(=O)NN=C1c1ccc(N2CCOCC2)cc1 | inactive
13 | CC(=O)Nc1ccc(C2=NNC(=O)C[C@H]2C)cc1[N+](=O)[O-] | inactive
